# High-throughput results deposited in PubChem by National Center for Advancing Translational Sciences (NCATS).
# PNC inhibitor: perinucleolar compartment assembly inhibition; PC3M PTB-GFP, PNC prevalence imaging, 16 h; active compounds read low; activity change (PNC), negative = inhibition, % at 10 µM; hit rate 3.1% among 140,000;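 active = readout at or below -70, meaning at least 70% loss of cells showing the perinucleolar compartment, a nuclear body marking cancer cells; inconclusive = readout between -30 and a set limit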;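 also: plate controls were DMSO wells for no effect and camptothecin positive control wells for full effect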
#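 PC3M cells stably expressing PTB-GFP, 750–1000 cells/well, treated 16 h at 37 °C with compound (23 nl of library stock), in duplicate. After paraformaldehyde fixation and Hoechst stain, imaged at 20x; PNC prevalence scored by image analysis.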
# IMPase Li cell: IMPase inhibition in cells with lithium potentiation | hit rate 0.35% among 210,000 | CHO-M1 cells, IP1 TR-FRET (IP-One), carbachol + lithium | Potency, µM (series often up to 59.4 µM), without a hit: top-dose activity, negative = IMPase inhibition, actives largely listed as inhibitors; active = well fitted inhibition curve with a large enough effect; inconclusive = small, poorly fitted or top-dose-only effect; inactive = no such curve, though single readings can be large or run the other way;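 also: IP1 builds up when IMPase is blocked and the TR-FRET signal falls; potency is read from the fitted curve at half-maximal effect; plate controls were basal vehicle for no effect and high inhibitor control for full effect; nearly all actives have a fitted effect of over 50% in size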
#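 Test compounds were applied to CHO-M1 cells previously cultured for 16–30 h at 2000 per well. A small lithium amount accompanied them; after 30 min at 37C, IP1 was quantified by TR-FRET.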
# IMPase inh: cell-permeable inhibitors of inositol monophosphatase (IMPase); P97697; CHO-M1 cells, IP1 accumulation, HTRF TR-FRET ratio; inhibition (IP1 accumulation), % at 46.1 µM; 120,000 tested, under 10 active; active = well fitted curve in the direction sought with a large enough effect in the signal ratio, not every such curve was filed as active; inconclusive = small, poorly fitted or top-dose-only effect, or a change in a side signal; inactive = no such curve, though single readings can be large or run the other way; the % refers to the signal ratio;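 also: cells stimulated with carbachol in lithium chloride buffer; plate controls were DMSO basal wells for no effect and reference inhibitor wells for full effect; higher means more IMPase inhibition seen as more IP1 and lower FRET ratio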
# Target sequence (P97697 whole entry, looked up): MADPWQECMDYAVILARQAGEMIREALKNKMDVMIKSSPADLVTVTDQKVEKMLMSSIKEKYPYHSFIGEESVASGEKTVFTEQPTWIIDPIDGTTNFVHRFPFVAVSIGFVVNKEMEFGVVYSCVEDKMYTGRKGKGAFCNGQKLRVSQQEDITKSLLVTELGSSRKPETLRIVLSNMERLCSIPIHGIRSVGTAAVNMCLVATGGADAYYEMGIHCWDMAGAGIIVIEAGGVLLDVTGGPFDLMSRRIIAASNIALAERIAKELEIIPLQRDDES
#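 Carbachol-driven Gq signalling in CHO-M1 cells (2000/well) generates IP1. Compounds that block IMPase raise IP1 and so reduce the FRET signal from Eu-anti-IP1 and d2-IP1 after a 10 min room-temperature lysis.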
# HPGD inh: blocks human HPGD enzyme activity. P15428. purified HPGD, NADH fluorescence kinetic, PGE2 substrate. Potency, µM, without a hit: at the top dose activity change, negative = inhibition, actives largely listed as inhibitors. hit rate 4.3% among 150,000. AID 894; also: potency is read from the fitted curve at half-maximal effect
# Target sequence (P15428 whole entry, looked up): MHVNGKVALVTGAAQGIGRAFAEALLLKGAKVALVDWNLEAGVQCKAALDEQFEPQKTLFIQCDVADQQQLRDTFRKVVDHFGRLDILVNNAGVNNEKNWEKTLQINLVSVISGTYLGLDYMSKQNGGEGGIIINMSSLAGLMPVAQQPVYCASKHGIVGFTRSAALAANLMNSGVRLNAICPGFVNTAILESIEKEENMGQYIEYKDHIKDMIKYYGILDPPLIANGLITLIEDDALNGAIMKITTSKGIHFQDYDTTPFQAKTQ
#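 NADH formation kinetics: reaction with 30 uM PGE2 and 1 mM NAD+ (final), 20 nM enzyme, Tris-HCl pH 8 with Tween 20, after 15 min compound preincubation at room temperature. Fluorescence change, last versus first of five reads.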
# ALDH1A1 inh: ALDH1A1 (human) enzyme inhibition. P00352. Purified ALDH1A1, NADH fluorescence, propionaldehyde substrate. Potency, µM (doses to about 75.3 µM), without a hit: top-dose activity, negative = inhibition, hits mostly inhibitors. hit rate 7.3% among 220,000. AID 1030;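 also: potency is read from the fitted curve at half-maximal effect; plate controls were no enzyme wells and a reference inhibitor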
# * marks the source's active call; other numbers are inactive results; i = inactive; ? = inconclusive; / = no result given; ! = a repeat was not active; [ ] = remark or other dose. Sampled rows, rich in hits. Any-hit rate of the full collection: about 11%. Unless noted, calls follow the shape of the dose curve; as a rule, active = well fitted inhibition curve with a large enough effect (not every such curve was filed as active); inconclusive = small, poorly fitted or top-dose-only effect, or another doubt; inactive = no such curve, though single readings can be large or run the other way. Unless noted, % is scaled to controls: 0 for no effect and ±100 for the full control effect.
SMILES,PNC inhibitor,IMPase Li cell,IMPase inh,HPGD inh,ALDH1A1 inh
COc1cccc2c1C13CC[N+]4(CC5CC5)CO[C@]1(CCC(=O)C3)C4C2,/,1%,/,/,-3%
Cc1cccn2c(NCC3CCCO3)c(C(C)C)nc12 (configuration not stated),-127*,11%[38.3 µM],9,?,?
FC(F)(F)c1ccc(Cl)cc1,/,-9%,/,-3%,0%
[O-]/[N+](=C/c1cccnc1)c1ccc(Br)cc1,-9,-4%[38.3 µM],10,-18%,1.8µM*
CCN1CCN(Cc2ccc(C)cc2)CC1,-9,3%[38.3 µM],-3,-7%,?
O=P(Nc1cccnc1)(Oc1ccccc1)Oc1ccccc1,?,14%,/,-11%,-17%
N#CC1(c2ccccc2)CCN(C2CC(=O)N(c3ccc(F)cc3)C2=O)CC1 (configuration not stated),/,11%,/,/,32µM*
CCC(=Nc1cc(OC)ccc1OC)c1c(O)[nH]c(=O)[nH]c1=O,48,2%[38.3 µM],8,25µM*,?
C=CCN1C(=O)NC(=O)/C(=C/c2ccoc2)C1=O,43,0%,/,25µM*,?
CCOC(=O)CBr,/,3%,/,-12%,?
COc1cc(/C=C2\C(=O)NC(=O)N(CCc3ccc(F)cc3)C2=O)ccc1O,22,5%,3,13µM*,13µM*
N#CCBr,/,10%,/,-9%,-9%
S=c1[nH]nc(-c2ccco2)n1Cc1ccccc1,20,8%[38.3 µM],-1,?,i
CC1=CC(=O)NP(=O)(Oc2ccc3ccccc3c2)N1 (configuration not stated),51,-3%[38.3 µM],6,35µM*,?
COc1ccc(OC)c(-n2c(O)c(C=Nc3c(C)n(C)n(-c4ccccc4)c3=O)c(=O)[nH]c2=O)c1,-24,5%,/,-6%,-3%
CSc1nc(N)c(N=Nc2ccc([As](=O)(O)O)cc2)c(=O)[nH]1,/,/,/,/,8.9µM*
Cc1nnc2n1-c1ccc(Cl)cc1C(c1ccccc1)=NC2,/,5%,/,16µM*,7%
C=CCn1c(O)c(C(C)=Nc2ccc(C(=O)OCC)cc2)c(=O)[nH]c1=O,17,31%[38.3 µM],17,-28%,32µM*
CCc1cccc(CC)c1N(COC)C(=O)CCl,/,-11%,/,-3%,3%
N#CC(C#N)=NNc1ccc(OC(F)(F)F)cc1,/,-2%,/,-27%,2.8µM*
NCCNCCNCCNCCN,/,20%,/,-8%,32µM*
CC(C)(C)c1ccc(C(=O)NC(=S)Nn2cnnc2)cc1,-2,/,0,/,9.5µM*
C=CCN1C[C@H](C)N([C@H](c2ccc(C(=O)N(CC)CC)cc2)c2cccc(O)c2)C[C@H]1C,/,14%,7,11µM*,4%
Cc1cc(C=O)c(C)n1C1CCCCC1,-9,30%[38.3 µM],1,-7%,22µM*
C=CCc1cc(C=C2C(=O)NC(=O)NC2=O)cc(OC)c1OCc1ccc(C(=O)O)cc1,/,2%,/,/,11µM*
SMILES,PNC inhibitor,IMPase Li cell,IMPase inh,HPGD inh,ALDH1A1 inh
CN(CCC(=O)O)C1=Nc2ccc(Cl)cc2C(c2ccccc2)=[N+]([O-])C1,/,-3%,/,-5%,7%[13.5 µM]
CC1=C(C(=O)OC(C)C)[C@]2(C(=O)N(CC(N)=O)c3ccccc32)C(C#N)=C(N)O1,-100*,-1%,-4,-8%,13%
Cc1cc(OCc2ccc([N+](=O)[O-])cc2)c2c3c(c(=O)oc2c1)CCCC3,22,9%[38.3 µM],6,?,28µM*
CCCC(=O)Cl,/,18%,/,-2%,4%
Cc1cc(C=C2C(=O)N(C)C(=S)N(C)C2=O)c(C)n1-c1cccnc1,10,8%,/,10µM*,11µM*
C[C@@H]1[C@@H](C)N1C[C@H](O)Cn1ccnc1[N+](=O)[O-] (some centres not stated),/,-2%,/,-13%,11%[13.5 µM]
CC(=O)c1ccc(OC(=O)N(C)c2ccccc2)cc1,/,-5%,/,/,-5%
